Measurements from PubChem BioAssay (NCATS).
Records with an inconclusive call do not appear. A number with no mark means an inactive call. Calls follow the shape of the dose curve; as a rule, active = well fitted cell-killing curve with a large enough effect; inconclusive = small, poorly fitted or top-dose-only effect, or effect the other way; inactive = flat fitted curve, though single readings scatter.

Each compound was assayed on Es-2 (assay: Primary qHTS to identify gynecologic anti-cancer compounds using libraries of approved drugs and bioactive compounds (AID 1345084; also: nearly all actives have a fitted effect of over 55% in size)). Conditions: Gynecologic cancer cell panel viability, ATPlite luminescence, 48 h; series mostly up to 57.5 µM; activity change, negative = cytotoxicity: at the top concentration.
Method in brief: (§1)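 Cells, 1,000 per well, plated 16 h, then exposed 48 h at 37 C to compounds. Viability by ATPlite luminescence after 15 min at room temperature.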
% is scaled to controls: 0 for no effect and ±100 for the full control effect.

| Compound | activity change, negative = cytotoxicity |
| --- | --- |
| C=C(C(=O)O)[C@@H]1CC=C(CCC(C)=O)[C@@H](C)CC1 | 5.7% |
| C=C[C@]1(C)C[C@H](O)[C@H]2C(=C)C(=O)O[C@@H]2[C@H]1C(=C)CO | 0.854% |
| CC[C@H](C)/C=C(C)/C=C/C1=CC2=C(Cl)C(=O)[C@](C)(O)[C@H](OC(C)=O)[C@H]2CO1 | -0.326% [at 38.5 µM] |
| CN(C)C(=O)Nc1cc(-c2ccccc2)ccc1N(C)C | -5.94% |
| C/C(=C\CO[C@@H]1O[C@H](CO[C@H]2OC[C@](O)(CO)[C@H]2O)[C@@H](O)[C@H](O)[C@H]1O)C(C)(C)O | -7.98% [at 25.3 µM] |
| CC[C@@H](Nc1c(Nc2cccc(C(=O)N(C)C)c2O)c(=O)c1=O)c1cc(C(C)C)co1 | 15% |

What follows are compounds tested on HeLa in the same assay as above. Conditions: Gynecologic cancer cell panel viability, ATPlite luminescence, 48 h; series mostly up to 57.5 µM; activity change, negative = cytotoxicity: at the top concentration.
Method in brief: as §1

| Compound | activity change, negative = cytotoxicity |
| --- | --- |
| CC(OC1OCCN(Cc2n[nH]c(=O)[nH]2)C1c1ccc(F)cc1)c1cc(C(F)(F)F)cc(C(F)(F)F)c1 (centres undefined) | -0.75% |
| Fc1ccc(-c2cncc(CN3CCN(c4cccc5c4OCCO5)CC3)c2)cc1 | -14.1% |
| C=C(CCC1C(C)(O)CCC2C(C)(C)C(O)CCC12C)C(O)CO (centres undefined) | 11.3% [at 38.5 µM] |
| CCC[C@@]1(CCc2ccccc2)CC(O)=C([C@H](CC)c2cccc(NS(=O)(=O)c3ccc(C(F)(F)F)cn3)c2)C(=O)O1 | 4.07% |
| COc1ccc([C@H]2Cc3cccc(O)c3C(=O)O2)cc1OC | 10.4% |
| C/C=C(/C)C(=O)OC1C=C2C3C(C)C(C)C(OC(=O)C(C)C(C)O)CC3(C)CCC2(C)C2(C)CC(OC(C)=O)C3C(C)(C)C(O)C(=O)CC3(C)C12 (centres undefined) | 11.3% [at 25.3 µM] |
| CN1CCN(C2=Nc3ccccc3Nc3ccc(Cl)cc32)CC1 | 15.4% |
| COc1ccc(NC(=O)c2ccc(-c3ccc(C(=N)N)cc3C)cc2)cc1N1CCN(C)CC1 | 0.883% |
